# In the library only some 5.4% were active in any assay of this set; here they are far more common.
# Exocytosis inh: lytic granule exocytosis inhibition. hit rate 0.66% among 360,000. inhibition, % at 10 µM. TALL-104 LAMP-1 surface exposure, flow cytometry; cells stimulated with thapsigargin and PMA;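 active = inhibition above about 55%, limit read from the data; inconclusive = no clear call, values can overlap the other calls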
# beta cell repl: inducers of beta-cell replication in MIN6 cells; hit rate 0.29% among 330,000; MIN6 cells proliferation, ATPlite luminescence, 48 h; cells starved in 0.2% serum; 100% = growth in 10% serum; proliferation, % at 10 µM; AID 2380;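 active = compounds whose signal lies at least 3.5 SD above the mean of all wells on their plate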;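 also: 0% = DMSO-treated cells in low-serum medium and 100% = 10% serum control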
# SMARCA2 activ: activators of SMARCA2 function; MG213 cells, MMTV-luciferase reporter, dexamethasone, overnight; activation, % at 9.1 µM; hit rate 1% among 370,000; in the data active = activation above about 7.8%;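 also: 0% = vehicle wells and 100% = reference activator wells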
# ALR H2O2 inh: inhibitors of human sulfhydryl oxidase ALR; AID 485317; purified ALR, DTT oxidation, H2O2 HRP-luminol luminescence; hit rate 3.8% among 290,000; inhibition, % (concentration not given with the values); P55789;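 active = mean replicate inhibition above about 79%, with every replicate also reaching it, limit read from the data; inconclusive = only one of the two criteria met; inactive = mean below limit and not every replicate reaching it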
# Target sequence (P55789 whole entry, looked up): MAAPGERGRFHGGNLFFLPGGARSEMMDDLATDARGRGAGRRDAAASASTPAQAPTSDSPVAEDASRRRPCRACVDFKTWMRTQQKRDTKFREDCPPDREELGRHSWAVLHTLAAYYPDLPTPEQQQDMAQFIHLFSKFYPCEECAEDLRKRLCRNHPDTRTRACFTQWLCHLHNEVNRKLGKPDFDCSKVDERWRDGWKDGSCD
# GASC-1 inh: human JMJD2C demethylase inhibition | Q9H3R0 | GST-JMJD2C(1-420) H3K9me3 demethylation, DELFIA europium | inhibition, % at 2.35 µM | hit rate 0.069% among 330,000 | AID 2099;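 active = more than half of a compound's replicate wells show inhibition beyond 50%, single wells judged on their own value; inconclusive = some, but no more than half, of replicates pass 50% inhibition; inactive = no replicate passes 50% inhibition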;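 also: signal counts dimethyl H3K9 product captured on neutravidin plate; 0% = median of DMSO wells and 100% = 0.3 times that DMSO median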
# Target sequence (Q9H3R0 1-420 limits assumed): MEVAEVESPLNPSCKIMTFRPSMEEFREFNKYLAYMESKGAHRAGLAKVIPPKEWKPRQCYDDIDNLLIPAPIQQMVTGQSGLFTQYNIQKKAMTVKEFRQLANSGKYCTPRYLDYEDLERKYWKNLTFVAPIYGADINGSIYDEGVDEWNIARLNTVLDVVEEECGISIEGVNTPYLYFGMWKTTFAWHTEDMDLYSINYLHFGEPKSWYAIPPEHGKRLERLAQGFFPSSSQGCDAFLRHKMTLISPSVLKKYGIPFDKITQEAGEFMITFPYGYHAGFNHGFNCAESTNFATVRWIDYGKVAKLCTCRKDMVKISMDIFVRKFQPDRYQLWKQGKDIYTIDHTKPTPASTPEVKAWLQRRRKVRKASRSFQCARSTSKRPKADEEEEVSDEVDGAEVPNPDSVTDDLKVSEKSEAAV
# M18AAP inhibitor: blocks P. falciparum M18 aspartyl aminopeptidase; inhibition, % at 7.35 µM; recombinant PfM18AAP, H-Glu-NHMec fluorogenic cleavage; AID 1822; hit rate 1.2% among 290,000;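 active = inhibition above the campaign mean inhibition over all tested compounds plus 3 SD, cut at about 28% in these data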;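 also: 0% = plate median of test compound wells and 100% = 2 mM ZnCl2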
# SMARCA2 conf: confirmation of SMARCA2 (BRM) function activators; shares compounds with SMARCA2 activ; MG213 cells, MMTV-luciferase with dexamethasone, luminescence, overnight; MG213 cells expressing E1A, Rb sequestered; DMSO wells 0%, reference activator 100%; activation, % at 9.1 µM; hit rate 30% among 3,500;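 active = activation above its plate's cutoff, the mean activation of tested wells plus 3 SD, cut at about 7.9% in these data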
# VP16 Luc act: GAL4-VP16 reporter activation counter-screen; shares compounds with SMARCA2 activ; HEK293 GAL4-VP16 pG5luc reporter, luciferase luminescence; scaled: DMSO wells 0%, SAHA wells 100%; activation, % at 9.1 µM; hit rate 41% among 3,500; AID 686939;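 active = activation above the solvent-only control well mean plus 3 SD, averaged across control plates, cut at about 5.2% in these data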
# Numbers without * were called inactive; ? = inconclusive; . = not tested or not shown.
SMILES,Exocytosis inh,beta cell repl,SMARCA2 activ,ALR H2O2 inh,GASC-1 inh,M18AAP inhibitor,SMARCA2 conf,VP16 Luc act
COc1cccc(C(=O)NC(=O)Nc2cc(C)on2)c1,-1,-2,8.4*,-5,3,-11,4,8.7*
Cc1ccc(NC(=O)N2CCc3ccccc3C2)cc1,1,-4,8.9*,4,-2,-8,5,8.5*
O=C(CN1C(=O)S/C(=C/C=C/c2ccccc2)C1=O)Nc1ccc(C(=O)O)cc1,3,-1,12*,6,5,21,1,0
Cc1[nH]ccc2cc3nc4ccccc4c3cc12,-3,.,18*,.,.,.,76*,1
COc1ccccc1NC(=O)Nc1ccc(S(=O)(=O)Nc2onc(C)c2C)cc1,-3,-4,8.2*,.,1,.,-1,0
CN(C)c1ncnc2c1nnn2C1OC(CO)C(O)C1O (stereo unspecified),0,.,13*,.,.,.,17*,-3
COC(=O)c1ccc2c(c1)C(C)(C)C(/C=C/c1ccc(O)cc1)=[N+]2C,24,-6,14*,93*,3,-2,-16,-2
O=C(O)CSc1nnc(-c2ccncc2)n1-c1ccc(Cl)cc1,3,1,-3,-18,-2,-9,.,.
Cc1cc(C)nc(SCC(=O)c2ccc(F)cc2)n1,-7,-3,1,20,10,3,.,.
COc1ccc(C2=NN(C(=O)CSc3nnc(C)c(=O)n3N)C(c3ccco3)C2)cc1 (stereo unspecified),-5,-2,13*,-6,-27,7,2,1
Cc1ccccc1C(=O)NCC(=O)NNC(=S)NC(=O)c1ccccc1C,-1,0,3,20,2,10,.,.
CCOc1ccc(NC(=O)C2Cc3ccccc3CN2S(=O)(=O)CC)cc1 (stereo unspecified),-1,-2,10*,-9,8,-1,0,1
COC(=O)[C@]12C[C@H](CC(=O)NCCCCc3ccccc3)C(=O)N(Cc3ccc(Cl)cc3Cl)C1=C[C@H](C1CCCC1)O[C@@H]2C,.,.,-2,.,.,.,.,.
CCN(CC)C(=O)CC[C@H]1CC[C@]2(CCCN(Cc3ccc(N(C)C)cc3)C2)O1,.,.,-3,.,.,.,.,.
COC(=O)Nc1ccc(OCc2ccccc2)cc1,-10,-1,14*,1,7,0,18*,5
N#CCC(=O)NNC(=S)NC(=O)C(c1ccccc1)c1ccccc1,1,-4,-5,16,-6,16,.,.
O=C(CSc1nnc(-c2cccnc2)o1)Nc1nccs1,1,-4,9.1*,99*,-2,.,5,2
COc1ccc(NC2CCCN(C(=O)CSc3ccccc3)C2)cc1OC (stereo unspecified),-1,-3,1,-16,18,4,.,.
Cc1ccc(S(=O)(=O)NC(=O)NC(C)c2ccc(F)cc2)cc1 (stereo unspecified),-15,-1,8.0*,-4,-3,-9,0,1
CN(C)CCCNC(=O)c1ccccn1,3,1,8.4*,1,0,3,-4,0
C=CCN1C(=O)[C@@H](CC(=O)NCCCOC)[C@]2(C(=O)OCC)CCCCC/C=C/12,.,.,-4,.,.,.,.,.
CCOc1ccc(NC(=O)N(C2CCCCCC2)C2CCN(C(C)=O)CC2)cc1,-1,-4,1,-60,2,-4,.,.
CCCCc1c(O)nc(SCC(=O)O)[nH]c1=O,14,-2,-3,5,3,7,.,.
O=C(Oc1c(CN2CCOCC2)cc(Cl)c2cccnc12)c1ccccc1,3,-6,35*,-16,26,10,11*,-2
COc1ccc(Cn2cc(CN3CC(N4CCN(CCN(C)C)CC4)CS3(=O)=O)nn2)cc1 (stereo unspecified),-6,.,1,.,.,.,.,.
SMILES,Exocytosis inh,beta cell repl,SMARCA2 activ,ALR H2O2 inh,GASC-1 inh,M18AAP inhibitor,SMARCA2 conf,VP16 Luc act
Fc1ccc(-c2cc(-c3nnc4sc(Cc5cccs5)nn34)[nH]n2)cc1,.,.,0,.,.,.,.,.
CC(C)C(=O)Nc1nnc(SCc2cccc(F)c2)s1,10,-1,-2,.,-6,-7,.,.
Cc1cccc(OC(C)CCN2CCC(C(O)(c3ccccc3)c3ccccc3)CC2)c1 (stereo unspecified),.,.,-5,.,.,.,.,.
Cc1cccc(Cc2cnc(NC(=O)c3ccc(C)o3)s2)c1,4,-3,11*,1,-11,-11,7,4
COc1ccc(/C=C2\COc3ccccc3C2=O)c(OC)c1,-10,-3,8.9*,1,-10,5,6,5.2*
COc1ccc(N2C(=O)c3n[nH]c(C(C)C)c3C2c2ccccc2)cc1 (stereo unspecified),.,.,-1,.,.,.,.,.
CC(=O)N1c2ccccc2C(=O)NCC1C(=O)NC(C)(C)C (stereo unspecified),.,.,-1,.,.,.,.,.
COc1cc(/C=N/NC(=O)c2cc(-c3c(C)nn(-c4ccccc4)c3C)n[nH]2)ccc1O,2,-4,12*,84*,-7,4,16*,12*
O=C(CCc1ccccn1)N1CCCC(Nc2cccc(F)c2)C1 (stereo unspecified),-1,-1,-2,51,-7,6,.,.
O=C(CSCCc1ccccn1)Nc1cccnc1Cl,-3,-2,3,8,0,-3,.,.
COc1ccc(C(=O)Nc2ccc(-c3n[nH]c(=S)o3)cc2)cc1OC,-1,7,0,29,1,28,.,.
O=S(=O)(c1ccc(F)cc1)n1c(CN2CCOCC2)nc2ccccc21,.,.,-2,.,.,.,.,.
CC(=O)OC1CC(C)N(C(=O)c2ccccc2)c2ccc(C)cc21 (stereo unspecified),-3,0,-2,0,-2,-2,.,.
CCOc1ccccc1N1CCN(C(=S)NCc2ccco2)CC1,3,0,8.1*,29,2,2,1,0
CCC(C)(C)NC(=O)C(c1ccc(F)cc1)N(Cc1ccco1)C(=O)c1snc(C(N)=O)c1N (stereo unspecified),1,0,-1,-17,34,-11,.,.
COc1ccc(-n2c(SCc3cccc4ccccc34)nnc2-c2ccccc2)cc1,.,.,-6,.,.,.,.,.
CCC(=O)N1CCC1(C)C(=O)Nc1cc(-c2ccccc2)nn1C (stereo unspecified),2,.,10*,.,.,.,1,7.4*
S=c1[nH]ncn1/N=C/c1ccc(N2CCOCC2)cc1,-2,-2,9.2*,99*,-5,31*,9.2*,11*
COc1cccc(NC(=O)C2CC2(c2cccc(OC)c2)c2cccc(OC)c2)c1 (stereo unspecified),-2,0,-2,-4,-10,9,.,.
